Screening data as filed in PubChem BioAssay.
In the library only some 6.3% were active in any assay of this set; here they are far more common.
S2 tox – Viability Counterscreen for Primary qHTS for Inhibitors of ATXN expression. S2 cells (HEK-293 line with an ATXN2-luciferase reporter) viability, CellTiter-Fluor protease fluorescence, 24 h. Potency, µM (top dose mostly 56.7 µM), actives largely listed as cytotoxic. 400,000 tested, 0.49% active; further: nearly all actives have a fitted effect of over 40% in size
VP16 counter – VP16 counterscreen qHTS for inhibitors of ROR gamma transcriptional activity. 310,000 tested, 3.5% active. Drosophila S2 Gal4-VP16 UAS-luciferase, luminescence, 20 h. AID 2546, 2010. Potency, µM (top dose mostly 53.6 µM), for the others: top-dose activity, negative = inhibition, actives largely listed as inhibitors;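 further: Gal4-VP16 expression switched on by copper sulfate through the metallothionein promoter; on the % scale 0 is the no-effect control and ±100 the full control effect; nearly all actives have a fitted effect of over 50% in size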
RORgamma inh – qHTS for inhibitors of ROR gamma transcriptional activity; 310,000 tested, 5.4% active; Nuclear receptor ROR-gamma (Mus musculus), P51450; Drosophila S2 Gal4-RORgamma UAS-luciferase reporter, 20 h; Potency, µM (titrated, usually from 53.6 µM), without a hit: at the top dose activity change, negative = inhibition, actives largely listed as inhibitors; AID 2551, 2010; further: on the % scale 0 is the no-effect control and ±100 the full control effect; nearly all actives have a fitted effect of over 60% in size
Target sequence (P51450 whole entry, looked up, the tested form may be a part): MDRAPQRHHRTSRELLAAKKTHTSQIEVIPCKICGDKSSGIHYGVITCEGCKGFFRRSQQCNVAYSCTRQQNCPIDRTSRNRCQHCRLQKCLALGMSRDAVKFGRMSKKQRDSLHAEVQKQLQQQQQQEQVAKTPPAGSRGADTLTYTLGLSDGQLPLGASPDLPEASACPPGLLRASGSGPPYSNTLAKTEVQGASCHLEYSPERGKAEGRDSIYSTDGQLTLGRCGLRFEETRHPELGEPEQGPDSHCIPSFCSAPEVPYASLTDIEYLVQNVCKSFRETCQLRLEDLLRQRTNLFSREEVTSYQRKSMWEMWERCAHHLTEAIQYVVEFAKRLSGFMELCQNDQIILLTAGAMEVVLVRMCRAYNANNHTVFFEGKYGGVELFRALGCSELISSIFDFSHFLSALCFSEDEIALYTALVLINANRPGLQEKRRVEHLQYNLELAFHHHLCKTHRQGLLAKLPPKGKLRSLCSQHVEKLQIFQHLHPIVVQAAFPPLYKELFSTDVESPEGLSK
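In this cell-based reporter format, copper sulfate (700 uM final) drives Gal4–ROR gamma fusion expression from a metallothionein promoter in Drosophila Schneider cells; compounds preincubated 1 hr, reporter read after 20 hr at ambient temperature.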
ATXN2 expr inh – Primary qHTS for Inhibitors of ATXN expression | HEK-293 ATXN2-luciferase reporter, luminescence, 24 h | AID 1745845, 2022 | Potency, µM (highest dose often 57 µM), for the others: at the top dose activity change, negative = inhibition, most hits filed as inhibitors | 360,000 tested, 0.72% active; further: on the % scale 0 is the no-effect control and ±100 the full control effect; nearly all actives have a fitted effect of over 55% in size
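ATXN2-luciferase reporter cells (luciferase flanked by upstream and downstream ATXN2 gene portions) were treated 24 h at 37 °C with compounds at up to 57 uM. SteadyGlo luminescence gave expression; GF-AFC fluorescence gave viability.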
HepG2 tox – qHTS for Inhibitors of TGF-b: Cytotox Counterscreen | Potency, µM (top dose mostly 46.1 µM), for the others: at the highest dose activity change, negative = cytotoxicity, hits mostly cytotoxic | AID 588856, 2011 | 410,000 tested, 0.76% active | HepG2 CAGA-GFP viability, ATP luminescence, 18 h
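CellTiter-Glo luminescence gave cytotoxicity after 18 hours at 37 degrees C. The cells were HepG2 CAGA-GFP in 1% FBS DMEM, stimulated with 500 pg/mL TGF-beta after compound addition. %Activity was normalised to no-cell wells (complete cell-killing) and DMSO (no toxicity), and curves were fitted and classified.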
TGFb inhibitor – qHTS for Inhibitors of TGF-b; 410,000 tested, 1.2% active; Potency, µM (series often up to 46.1 µM), for inactives: top-dose activity, negative = inhibition, usual class: inhibitors; HepG2 CAGA-GFP TGF-b/SMAD3 reporter, GFP fluorescence, 18 h; TGF-beta stimulated, 500 pg/mL final; further: on the % scale 0 is the no-effect control and ±100 the full control effect; nearly all actives have a fitted effect of over 65% in size
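First, reporter cells (HEPG2 CAGA-GFP) rested 2 h at 37 degrees C. Next, compounds were pinned in and TGF-beta added to 500 pg/mL final. After 18 h, GFP was imaged per cell and summed per well.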
Numbers without * were called inactive; i = inactive; ? = inconclusive; / = no result given; [ ] = another dose, or the depositor's remark. The call rests on the fitted dose curve; in most records, active means well fitted curve in the direction sought with a large enough effect; inconclusive means small, poorly fitted or top-dose-only effect, or another doubt; inactive means no such curve, though single readings can be large; an effect the other way counts as inactive or inconclusive. Potency means the concentration at half of the fitted maximal effect.

SMILES	S2 tox	VP16 counter	RORgamma inh	ATXN2 expr inh	HepG2 tox	TGFb inhibitor
Cc1cccnc1NC(=O)c1sc2ccccc2c1Cl	i	8.91µM*	8.91µM*	26.1%	-7.3%	-8.2%
CC(C)C[C@H](NC(=O)c1nc[nH]c1C(=O)N1CCc2ccccc2C1)C(=O)OCc1ccccc1	i	?	?	-22.5%	-46.1%	?
COc1ccc(CCNC(=S)NCc2cccs2)cc1OC	i	0.1%	?	-34.6%	-25.7%	-22.3%
COc1ccccc1Sc1nc(-c2ccccn2)ncc1OC	?	?	7.94µM*	?	-9.5%	-13.9%
CC1CC(C)(C)NC(=S)N1CC(=O)N(C)Cc1ccccc1 (stereo not drawn)	i	-20.4%	17.8µM*	-14.9%	-9.5%	7.6%
O=C(CC(c1ccccc1)C1CCCCC1=O)c1ccccc1 (stereo not drawn)	i	/	/	-19.4%	-15.0%	0.0%
COc1ccccc1NC(=S)NCc1ccc(Cl)cc1	i	8.91µM*	11.2µM*	-12.3%	-9.1%	0.4%
CCNC(=O)NC(=O)C(C)OC(=O)CCCSc1nc2ccccc2s1 (stereo not drawn)	i	4.47µM*	?	?	6.7%	-6.1%
CCN(Cc1ccccc1)S(=O)(=O)c1cc(C(=O)Nc2cc(Cl)cc(Cl)c2)ccc1F	/	/	/	/	-36.5%	5.01µM*
COc1ccc(C2SCCN2C(=S)Nc2ccc(Cl)cc2)cc1 (stereo not drawn)	i	?	12.6µM*	4.6%	-7.5%	?
O=c1[nH]cccc1-c1nc2ccccc2n1Cc1cccc(F)c1	i	-1.2%	?	-3.0%	-2.5%	-0.8%
COC(=O)CSc1nnc(-c2sc3cc(OC)ccc3c2Cl)n1C	i	-2.4%	11.2µM*	-6.1%	-13.2%	14.6%
O=C(NCc1cccc(Cl)c1)c1ccc2c(Cl)c3c(nc2c1)CCCC3	?	/	/	-28.8%	-2.2%	-9.0%
CCc1ccc(Nc2nnc(SCC(=O)Nc3cccnc3Cl)s2)cc1	i	?	11.2µM*	-0.1%	-17.3%	-5.0%
O=C(CCCc1ccccc1)c1ccc2c(c1)OCCO2	i	2.24µM*	1.12µM*	10µM*	-34.8%	-15.8%
Cc1c(Cl)cccc1NC(=S)NNc1ncc(C(F)(F)F)cc1Cl	?	?	15.8µM*	?	-12.8%	?
COc1ccc(Cl)cc1NC(=S)NCCC(c1ccccc1)c1ccccc1	i	4.47µM*	7.08µM*	-19.1%	-33.8%	?
COc1ccccc1NC(=S)NCCC(c1ccccc1)c1ccccc1	i	?	11.2µM*	/	-13.9%	12.6µM*
Fc1cc(F)c2nc(Nc3nc4cc5c(cc4s3)OCO5)sc2c1	i	?	15.8µM*	11.1%	-91.9%	?
Cc1ccc(Oc2nc(CN3CCOCC3)nc3sc4c(c23)CCC(C)C4)cc1 (stereo not drawn)	i	?	?	-5.9%	-20.8%	0.0%
O=S(=O)(O)CCSSCCS(=O)(=O)O	/	/	/	6.5%	/	/
Cc1ccccc1-n1c(=O)n(Cc2ccccc2)c(=O)c2[nH]cnc21	i	12.6%	0.282µM*	-19.4%	-17.7%	3.6%
COc1cnc(-c2ccccn2)nc1Sc1cccc(Cl)c1	?	8.91µM*	2µM*	?	-19.0%	4.2%
COc1cccc(NS(=O)(=O)c2ccc3c(c2)CCN3C(C)=O)c1	i	15.8µM*	?	-8.0%	-20.0%	-34.3%
O=C1Nc2cc(C(=O)NCCCN3CCCC3)ccc2S/C1=C/c1cccc(Cl)c1	?	/	/	/	15.8µM*	?
SMILES	S2 tox	VP16 counter	RORgamma inh	ATXN2 expr inh	HepG2 tox	TGFb inhibitor
OC(c1ccccc1)C(O)C(c1ccccc1)N1CCCCC1 (stereo not drawn)	i	/	/	-8.1%	9.6%	6.0%
Cc1ccsc1/C=N/n1c(COc2ccccc2)n[nH]c1=S	i	6.31µM*	6.31µM*	-10.1%	2.2%	-10.7%
Cc1ccsc1CN(C)c1ncnc2ccc(-c3ccoc3)cc12	i	/	/	-14.7%	-42.8%	11.2µM*
CC1=NN(C(N)=S)C(=O)C1N=Nc1ccc(Cl)cc1Cl (stereo not drawn)	?	0.631µM*	0.447µM*	/	-36.7%	6.8%
CC(C)(C)OC(=O)N[C@@H](Cc1ccccc1)c1nnc(SCC(=O)O)o1	i	6.7%	0.5%	7.2%	-2.6%	25.0%
Cc1ccc(C(=O)NCCc2nnc3n2CCN(Cc2cc(C)cc(C)c2)CC3)cc1	i	/	/	/	/	/
CCOCCCNC(=S)Nc1cc(OCC)c(NC(=O)c2ccco2)cc1OCC	i	-3.9%	7.94µM*	-21.8%	-16.4%	-6.0%
Cc1cccc(CN2C(=O)CC(c3ccc(Cl)cc3)c3c(C)nn(-c4nc(C)cc(C)n4)c32)c1 (stereo not drawn)	?	/	/	-37.7%	-26.8%	?
Cc1cc(C)nc(NN2C(=O)/C(=C/c3ccccc3)SC2=S)n1	i	-11.6%	12.6µM*	-10.8%	-4.5%	-2.5%
CCOc1ccc(NC(=O)Cn2cc(C(=O)c3ccc(C)c(C)c3)c(=O)c3cc(F)ccc32)cc1	i	/	/	10.3%	-3.1%	-18.9%
Cc1ccc(CNCC(O)(c2ccccc2)c2ccccc2)cc1	i	-12.0%	?	/	-40.3%	-26.9%
O=C(Oc1c(Cl)cc(Cl)c2cccnc12)N1CCCCC1	i	-1.3%	21.1%	8.4%	-28.0%	-4.0%
Cc1nc2c(C(=O)NCCc3ccc(Cl)cc3)cnn2c(C)c1Cc1ccc(F)cc1	/	/	/	/	-95.4%	7.08µM*
COc1ccccc1C(=O)Nc1ccccc1N1CCN(C(=O)c2ccc(Cl)cc2)CC1	i	-9.9%	0.2%	-38.3%	2.5%	-21.5%
S=C(Nc1ccc2c(c1)OCO2)NC1CCN(Cc2ccccc2)CC1	i	-7.6%	-43.8%	1.4%	-27.9%	-6.8%
COC(=O)N1C(=O)[C@@](CC(C)C)(c2ccccc2)N1C(=O)OC	/	0.0%	?	/	/	/
CCCCNC(=O)CSc1nc2nc(C)c(Cc3ccccc3C)c(C)n2n1	i	/	/	-1.8%	-8.2%	0.0%
O=C(/C=C/c1ccccc1)NC(=S)Nc1ccc(N2CCOCC2)cc1	i	3.16µM*	1µM*	-4.1%	-16.4%	-25.7%
